Columns and labels:
Experiment in all cases: PBM binding z-score (relative to random genomic background probes); higher = stronger binding; sequences stand for … in GC…GCGATTGACAGCGTAGAATGAAGG
[1] = tested on: FXR:RXRa (NR concentration 270 nM, RXRa partner concentration 90 nM)
Summary of the method: (§1)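 Binding z-scores were set against random background probes. The data came from custom Agilent 4×180K protein-binding microarrays carrying double-stranded probes with 34-nt variable regions, incubated 1 h with ligand-free nuclear receptor dimers. Partner-specific antibodies detected binding, and scanned fluorescence was regression-normalized.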

[2] = tested on: LXRa:RXRa (NR concentration 270 nM, RXRa partner concentration 90 nM)
Summary of the method: as §1

[3] = tested on: LXRa homodimer (NR concentration 270 nM)
Summary of the method: as §1

[4] = tested on: LXRb:RXRa (NR concentration 270 nM, RXRa partner concentration 90 nM)
Summary of the method: as §1

[5] = tested on: LXRb homodimer (NR concentration 270 nM)
Summary of the method: as §1

[6] = tested on: PPARa:RXRa (NR concentration 270 nM, RXRa partner concentration 90 nM)
Summary of the method: as §1

[7] = tested on: PPARg:RXRa (NR concentration 180 nM, RXRa partner concentration 90 nM)
Summary of the method: as §1

[8] = tested on: PPARg:RXRa 270nM:90nM, anti-RXR (NR concentration 270 nM, RXRa partner concentration 90 nM)
Summary of the method: as §1

[9] = tested on: PPARg:RXRa 30nM:10nM, anti-RXR (NR concentration 30 nM, RXRa partner concentration 10 nM)
Summary of the method: as §1

[10] = tested on: PPARg:RXRa 90nM:30nM, anti-RXR (NR concentration 90 nM, RXRa partner concentration 30 nM)
Summary of the method: as §1

[11] = tested on: PPARg:RXRa DBDmut IVT, anti-RXR (DBD mutation: RXRa K156A/R161A, NR concentration 270 nM, RXRa partner concentration 90 nM)
Summary of the method: as §1

[12] = tested on: PPARg:RXRa IVT, anti-PPARg (NR concentration 270 nM, RXRa partner concentration 90 nM)
Summary of the method: as §1

[13] = tested on: PPARg DBDmut:RXRa IVT, anti-PPARg (DBD mutation: PPARg1 K132A/R137A, NR concentration 270 nM, RXRa partner concentration 90 nM)
Summary of the method: as §1

[14] = tested on: PPARg DBDmut IVT, anti-PPARg (DBD mutation: PPARg1 K132A/R137A, NR concentration 270 nM)
Summary of the method: as §1

[15] = tested on: PPARg homodimer (NR concentration 180 nM)
Summary of the method: as §1

[16] = tested on: PXR:RXRa (NR concentration 270 nM, RXRa partner concentration 90 nM)
Summary of the method: as §1

[17] = tested on: PXR homodimer (NR concentration 270 nM)
Summary of the method: as §1

[18] = tested on: RARa:RXR (NR concentration 270 nM, RXRa partner concentration 90 nM)
Summary of the method: as §1

[19] = tested on: RARa homodimer (NR concentration 270 nM)
Summary of the method: as §1

[20] = tested on: RARb:RXRa (NR concentration 270 nM, RXRa partner concentration 90 nM)
Summary of the method: as §1

Sequence	PBM binding z-score [1]	PBM binding z-score [2]	PBM binding z-score [3]	PBM binding z-score [4]	PBM binding z-score [5]	PBM binding z-score [6]	PBM binding z-score [7]	PBM binding z-score [8]	PBM binding z-score [9]	PBM binding z-score [10]	PBM binding z-score [11]	PBM binding z-score [12]	PBM binding z-score [13]	PBM binding z-score [14]	PBM binding z-score [15]	PBM binding z-score [16]	PBM binding z-score [17]	PBM binding z-score [18]	PBM binding z-score [19]	PBM binding z-score [20]
AGAACGAGCGCAATGAGTTGATAGCACGGGTGGC	-0.384	-0.917	-0.672	-1.03	-0.728	-0.619	0.568	-0.754	-0.641	-0.779	-0.343	-0.563	0.051	-0.552	0.0308	-0.486	-0.247	-0.449	-0.49	-0.312
TCTTGTAGTTCAACAGGAGGTTAAGAAAGATCGA	1.51	2.8	1	1.78	0.269	2.44	0.0566	1.66	2.29	1.89	1.24	0.804	0.436	-0.0772	1.16	3	0.574	2.75	0.938	2.56
CCTACTGGGCCAAAGGTCACTGATTCCAATGCTC	4.23	4.62	2.37	4.72	0.63	6.39	12.2	10.6	10.2	11.6	5.75	7.12	0.0303	-0.418	3.54	5.27	1.1	6.62	1.82	4.56
CGTCCCAGGTCAATGCTAGGTCAGTGAAAGCATT	4.29	4.18	2.32	3.02	-0.0307	3.94	2.35	3.05	0.367	1.97	2.01	2.96	-0.129	-0.875	3.66	3.21	0.306	4.72	-0.102	4.37
CGAACTAGGTCATTGACAGGACAGTTAATAGTAA	4.35	3.12	0.774	2.36	0.0885	4.66	7.39	6.51	3.39	5.59	8.43	8.43	3.82	2.93	2	1.68	0.386	2.32	0.822	3.6
AGAATGAGGTTATACGGAGATCAGGGAAGAAAGT	2.36	1.94	0.0841	1.7	0.0612	3.29	1.7	2.04	0.685	1.45	2.35	2.05	1.14	0.774	0.836	1.25	0.96	1.74	0.352	1.5
AAGACAGGGTCACTAGGCCAGAGTAGGTACGAAT	5.99	3.14	-0.215	3.25	-0.368	5.62	7.53	6.21	2.71	5.21	3.14	5.06	0.632	0.999	1.27	2.89	0.212	4.16	-0.193	4.21
ATATGTAGGTTATCGGGACATTCAGTTTGCGCAT	0.568	0.813	0.715	0.858	0.692	3.3	5.05	4.45	2.25	3.45	7.42	6.98	2.35	2.08	2.64	0.647	1.45	0.532	1.55	1.06
ACTATTAGTTGACTTAGGGCAACCCATACGACGC	0.287	0.126	0.344	0.24	0.53	0.137	1.03	0.234	0.457	0.203	0.51	0.696	0.977	1.6	0.67	0.18	0.375	0.59	1.02	0.823
CCGACTGGGGCAAAGGATACCATACTCAGTACGA	-0.424	-0.501	-0.0956	-0.347	-1.05	1.32	4.4	5.19	3.28	5.31	3.85	3.35	-0.00815	-0.219	0.339	-0.407	-0.363	-0.246	-0.215	0.425
CGTCCAATGTCAAGGTCAGTGAAAGAGACTCGAA	2.47	1.92	0.422	1.76	0.286	2.67	0.791	1	-0.104	0.482	0.498	1.27	0.404	-0.348	2.25	2.17	0.697	2.26	0.775	3.69
CAAACTAGGTCACCGGAAGGACAAAGTCCGCATG	4.67	3.57	0.547	2.71	0.36	5.63	9.49	7.51	6.09	7.18	8.34	9.2	4.33	1.54	2.4	2.89	0.127	4.17	0.734	4.69
AGAACGAGGGCGATGAGTTGATAGCACGGGTGGC	-0.358	-0.46	-0.764	-0.815	-0.754	-0.167	0.665	-0.212	-0.297	-0.297	0.888	0.217	-0.427	-0.338	-0.143	0.367	1.89	-0.627	-0.34	0.39
ACTAGCAGGCCAAGGGTCTCTCAAGATTAGTCCG	-1.54	-0.539	-0.698	-0.703	-1.05	0.948	2.49	4.52	2.15	4.55	0.281	1.01	-1.04	-0.76	-0.604	-0.568	-0.576	-0.307	-1.21	0.516

From the supplement of paper PMC6555819
